Screens as filed in PubChem.
CYP2C9 act: increases human cytochrome P450 2C9 activity; recombinant CYP2C9, luciferin-H conversion, luminescence; active compounds read high; factor 1 = untreated enzyme, 0 = blocked; activation factor at 5 µM; AID 1024; 96,000 tested, 1.4% active;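 active means activation factor of 2 or more for CYP2C9 at a 5 µM dose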
Target sequence (P11712 whole entry, looked up): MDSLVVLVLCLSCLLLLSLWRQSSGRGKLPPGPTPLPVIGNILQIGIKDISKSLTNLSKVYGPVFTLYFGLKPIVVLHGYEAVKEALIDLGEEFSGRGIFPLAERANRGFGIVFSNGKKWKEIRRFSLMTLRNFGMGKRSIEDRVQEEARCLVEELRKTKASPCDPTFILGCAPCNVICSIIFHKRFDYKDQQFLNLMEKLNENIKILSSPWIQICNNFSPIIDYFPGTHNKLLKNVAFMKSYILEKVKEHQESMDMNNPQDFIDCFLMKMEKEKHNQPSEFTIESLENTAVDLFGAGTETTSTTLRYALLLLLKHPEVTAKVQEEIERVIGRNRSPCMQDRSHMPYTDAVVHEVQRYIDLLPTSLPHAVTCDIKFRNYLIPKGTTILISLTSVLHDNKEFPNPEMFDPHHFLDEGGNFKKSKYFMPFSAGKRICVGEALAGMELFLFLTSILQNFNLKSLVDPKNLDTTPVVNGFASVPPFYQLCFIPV
CYP2C9 inh: inhibitors of human CYP2C9; P11712; CYP2C9 Supersomes, luciferin-H conversion, luminescence; inhibition, % at 5 µM; 96,000 tested, 20% active; AID 777;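 active means blocking of liver enzyme CYP2C9 beyond about 50% at 5 µM, limit read from the data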
CYP2C19 inh: human CYP2C19 inhibition; P33261; CYP2C19 Supersomes, luciferin-H EGE luminescence, 30 min; inhibition, % at 5 µM; 96,000 tested, 21% active;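 active means CYP2C19 inhibition above a set limit at 5 µM in the primary screen, cut at about 50% in these data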
CYP2C19 activ: activators of human cytochrome P450 2C19. P33261. recombinant CYP2C19, luciferin-H EGE luminescence; active compounds read high; 0 = fully inhibited enzyme, 1 = untreated enzyme. activation factor at 5 µM. 96,000 tested, under 10 active. AID 1025;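 active means activation factor of at least 2 at 5 µM in the primary screen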
sEH inh: soluble epoxide hydrolase (human) inhibition | P34913 | recombinant human sEH enzymatic activity assay | inhibition, % at 2 µM | 91,000 tested, 0.34% active | AID 707; in the data active means inhibition above about 80%
sEH activator: activators of human soluble epoxide hydrolase; 91,000 tested, 0.04% active; P34913; activation, % at 2 µM; purified human sEH enzymatic activity, activator screen; in the data active means activation above about 37%
Each line names hits and unclear results; the compound was inactive in the other large screens. This is a sample that favours compounds with a hit; in the whole collection about 27% have one here.

Cc1cccc(NC(=O)C2CC(=O)N(c3ccccc3)C2)c1C (stereo unspecified)	none
O=C(c1ccc(N2C(=O)C3CC=C(Cl)CC3C2=O)cc1)N1CCCCC1 (stereo unspecified)	none
CCOC(=O)NC(CC(=O)O)c1ccc(OC)cc1 (stereo unspecified)	none
COc1ccc(/C=N\NS(=O)(=O)c2ccc(Cl)cc2)cc1COc1ccccc1[N+](=O)[O-]	none (no result: CYP2C9 act, CYP2C9 inh, CYP2C19 inh, CYP2C19 activ)
COC(=O)c1cn(CC(=O)NCc2ccco2)c2ccccc12	CYP2C19 inh 91.8
C=C(C)COc1ccc(-c2nc(N)ncc2-c2ccc(OC)cc2)c(O)c1	CYP2C9 inh 52
Cc1ccc(S(=O)(=O)N/N=C\c2ccc(Cl)c([N+](=O)[O-])c2)cc1	CYP2C9 inh 70, CYP2C19 inh 87
CCCCCn1c(SCCN2CCOCC2)nc2c1c(=O)[nH]c(=O)n2C	none
Cc1ccccc1OCCn1cnc2c(N)ncnc21	none (no result: CYP2C9 act, CYP2C9 inh, CYP2C19 inh, CYP2C19 activ)
O=C(CN1CCC(C(O)(c2ccccc2)c2ccccc2)CC1)Nc1ccccc1	CYP2C9 inh 78
CCOC(=O)c1c(N)ssc1=S	CYP2C9 inh 66.5 (no result: sEH inh, sEH activator)
CCOc1ccccc1Nc1ccc(C(=O)O)cc1NC(C)=O	none (no result: sEH inh, sEH activator)
Cn1c(=O)c2c(nc(CN3CCN(C(=O)c4ccco4)CC3)n2CCc2ccccc2)n(C)c1=O	none (no result: sEH inh, sEH activator)
N#Cc1c(N2CCCC2)nc(N)c2c(N)nc(N3CCCC3)cc12	CYP2C9 inh 61.1 (no result: sEH inh, sEH activator)
CCOc1ccccc1C(=O)NC(CO)C(=O)O (stereo unspecified)	none
Clc1ccc(CSc2snnc2-c2ccccc2)cc1	none
Cn1c(Cn2cnc3ccccc32)nnc1SCc1ccccc1	none
O=C(CCc1ccc(S(=O)(=O)NCCc2ccccc2)cc1)Nc1ccc2c(c1)OCO2	CYP2C9 inh 84.2, CYP2C19 inh 90.3
Cc1cccc(C(=O)NC2CCN(C(=O)N3CCOCC3)CC2)c1	none
CCc1ccc(N2C(=O)c3ccc4c5c(ccc(c35)C2=O)CC4)cc1	none
O=C(O)CC1CCCC(c2ccccc2)C1=O (stereo unspecified)	none (no result: CYP2C9 act, CYP2C9 inh, CYP2C19 inh, CYP2C19 activ)
CCc1ccc(/C=N/Nc2nn[nH]n2)cc1	none (no result: CYP2C9 act, CYP2C9 inh, CYP2C19 inh, CYP2C19 activ)
CC(C)=CCCC(C)NC(=O)NC1CCCCC1 (stereo unspecified)	sEH inh 91 (no result: CYP2C9 act, CYP2C9 inh, CYP2C19 inh, CYP2C19 activ)
Cc1noc(C)c1C(=O)NCCc1ccc(Cl)cc1	CYP2C9 inh 54, CYP2C19 inh 91
COc1ccc(SCC(=O)c2cc(C)c(OC(=S)N(C)C)c(C)c2)cc1	CYP2C19 inh 87.2
COc1ccc(-c2nc3n(c(=O)c2C#N)CCCS3)cc1	none
Cc1cccc(OCc2nnc(SCC(=O)N3CCc4ccccc43)n2C)c1	none (no result: sEH inh, sEH activator)
CCCCCCC(=O)NC(Nc1ccc(S(N)(=O)=O)cc1)C(Cl)(Cl)Cl (stereo unspecified)	CYP2C9 inh 53
COc1ccc(C(=O)Cc2cc(OC)c(OC)cc2[N+](=O)[O-])cc1	none
O=C1CCCC(O)=C1C1NCCc2ccccc21 (stereo unspecified)	none
Cc1cc(S(=O)(=O)Nc2cccc(O)c2)c(C)s1	CYP2C19 inh 92.3
Cc1ccc(C)c(/C(O)=C2\C(=O)C(=O)N(Cc3cccnc3)C2c2cccnc2)c1 (stereo unspecified)	CYP2C9 inh 50.8
Cn1c(=O)[nH]c(=O)c2c1nc(NCCCn1ccnc1)n2Cc1ccc(F)cc1	CYP2C9 inh 78, CYP2C19 inh 68 (no result: sEH inh, sEH activator)
Cn1c(SCC(=O)c2ccccc2)nnc1-c1ccc(O)cc1	CYP2C19 inh 93
Cc1ccc(C)c(N(C)S(=O)(=O)c2cccc3nsnc23)c1	CYP2C9 act 2.3 (no result: sEH inh, sEH activator)
CCOC(=O)C(NCc1ccccc1OC)(NC(C)=O)C(F)(F)F (stereo unspecified)	none
CNC(=O)Nc1ccc2snnc2c1	none
CC(=O)c1cccc(NC(=O)COc2ccccc2)c1	CYP2C9 inh 56.8, CYP2C19 inh 74.1
NC1=NC(c2ccc(Br)cc2)n2c(nc3ccccc32)N1 (stereo unspecified)	CYP2C19 inh 94
N#Cc1nc(-c2ccccc2Cl)oc1N1CCCCC1	CYP2C9 inh 81, CYP2C19 inh 86
O=C(c1cccs1)n1cc(C(=S)N2CCOCC2)c2ccccc21	CYP2C19 inh 68
O=C(O)c1cc(-c2ccc3c(c2)OCO3)nc2ccccc12	none (no result: sEH inh, sEH activator)
Cc1ccc(-c2nn(-c3ccccc3)cc2CN(Cc2ccccc2)C(=O)c2ccco2)o1	CYP2C9 inh 70
COC1(OC)C(/C=C/c2ccc(Cl)cc2)C(C#N)(C#N)C1(OC)OC (stereo unspecified)	none (no result: CYP2C9 act, CYP2C9 inh, CYP2C19 inh, CYP2C19 activ)
COc1cc(-c2nnc3sc(-c4cccs4)nn23)cc(OC)c1OC	CYP2C9 inh 80, CYP2C19 inh 70 (no result: sEH inh, sEH activator)
COc1ccc(-n2nnnc2SCC(=O)NCCc2ccc(OC)c(OC)c2)cc1	none
COc1cc(C2C3=C(Nc4ncnn42)c2ccccc2CC3)cc(OC)c1OC (stereo unspecified)	CYP2C9 inh 65.6, CYP2C19 inh 65.8
COc1ccc(CCNC(=S)Nc2cc(C)cc(C)c2)cc1	CYP2C19 inh 62.2
O=C(Cc1nc2ccccc2s1)c1ccc(O)cc1O	none
CCOC(=O)c1oc2ccccc2c1CN1CCN(C(=O)c2ccccc2)CC1	none (no result: sEH inh, sEH activator)
CCOC(=O)c1cnc(=O)[nH]c1C	none (no result: sEH inh, sEH activator)
COc1ccc(CCC(C(O)C(F)(F)F)S(=O)c2ccccc2)cc1 (stereo unspecified)	CYP2C9 inh 50, CYP2C19 inh 60
O=C1CCCc2c1cc(C(=O)NCCCN1CCOCC1)c(=O)n2-c1ccc(Cl)cc1	none
Cc1cnc(C(=O)Nc2ccccc2-c2ccc(C)o2)cn1	CYP2C9 inh 89
CCC(=O)Nc1cc(C)c(NC(=O)c2ccccc2OC)cn1	CYP2C9 act 2.6
CCc1sc(-c2c(C#N)c(N)nc3c2CCCCCC3)cc1[N+](=O)[O-]	none
Cc1[nH]c(C)c(C(=O)O)c1CNC1CCCCC1C (stereo unspecified)	none (no result: sEH inh, sEH activator)
Cc1ccc(OCC(=O)NCc2ccccn2)cc1	CYP2C19 inh 76
CCN(CC)CCN1C(=O)C(=O)/C(=C(/O)c2ccc(OC)cc2)C1c1ccco1 (stereo unspecified)	none
CCOC(=O)C1CCCN(C(=O)c2cc3c(=O)n4cccc(C)c4nc3n2C)C1 (stereo unspecified)	none (no result: CYP2C9 act, CYP2C9 inh, CYP2C19 inh, CYP2C19 activ)
C/C=C/c1ccc(OCCn2cncn2)c(OC)c1	CYP2C19 inh 65
